Measurements from paper PMC5700166.

Target: T1, GST-Ap-NF-kB RHD (Exaiptasia pallida (Aiptasia), UniProt A0A913YAJ5 2-422)
T1 sequence: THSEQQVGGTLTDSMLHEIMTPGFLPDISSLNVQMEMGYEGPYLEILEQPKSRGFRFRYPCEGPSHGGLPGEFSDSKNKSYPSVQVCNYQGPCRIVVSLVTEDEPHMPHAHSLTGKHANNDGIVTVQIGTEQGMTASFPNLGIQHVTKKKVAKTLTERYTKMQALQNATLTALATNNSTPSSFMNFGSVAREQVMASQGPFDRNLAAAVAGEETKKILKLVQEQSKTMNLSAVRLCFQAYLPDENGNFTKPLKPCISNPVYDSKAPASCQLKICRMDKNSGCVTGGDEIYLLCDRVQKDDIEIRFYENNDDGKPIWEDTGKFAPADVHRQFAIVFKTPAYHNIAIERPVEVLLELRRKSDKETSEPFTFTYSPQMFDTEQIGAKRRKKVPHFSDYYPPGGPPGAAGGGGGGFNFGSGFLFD
Test: protein-binding microarray (PBM); PBM: ~300 nM protein, 6 mM HEPES pH 7.8, 80 mM KCl, 0.5 mM EDTA, 0.5 mM EGTA, 6% glycerol, 35 ng/ul poly-dIdC, 1% milk, 1 h, room temperature; Ap Aiptasia and Nv Nematostella (sea anemones) / Co Capsaspora / Aq Amphimedon (sponge) / Dm Drosophila / Hu human; RHD is the Rel homology domain; high values mean tight binding
Details: dsDNA, one strand shown

Row | Sequence | binding signal [z-score]
1 | CCGATTAACATCAAGAAACCCCCTGATGTTAATCGGGTCTTGATTCGCTTGACGCTGCTG | 9.53
2 | CCGATTAACATCAAGGGGGAAAATGATGTTAATCGGGTCTTGATTCGCTTGACGCTGCTG | 6.85
3 | CCGATTAACATCAAGGTATTCCCTGATGTTAATCGGGTCTTGATTCGCTTGACGCTGCTG | 4.4
4 | CCGATTAACATCAGGGAAACCCCTGATGTTAATCGGGTCTTGATTCGCTTGACGCTGCTG | 10.6
5 | CCGATTAACATCAGCCCGGGAAATGATGTTAATCGGGTCTTGATTCGCTTGACGCTGCTG | 2.45
6 | CCGATTAACATCAAACTACCCCCTGATGTTAATCGGGTCTTGATTCGCTTGACGCTGCTG | 5.45
7 | CCGATTAACATCAAGGGGGTTTATGATGTTAATCGGGTCTTGATTCGCTTGACGCTGCTG | 7.31
8 | CCGATTAACATCAAAAATCCCCGTGATGTTAATCGGGTCTTGATTCGCTTGACGCTGCTG | 9.77
9 | CCGATTAACATCAGAAATATCCCTGATGTTAATCGGGTCTTGATTCGCTTGACGCTGCTG | 2.4
10 | CCGATTAACATCAACGGATTCCCTGATGTTAATCGGGTCTTGATTCGCTTGACGCTGCTG | 2.31
11 | CCGATTAACATCAGGGGGAATTATGATGTTAATCGGGTCTTGATTCGCTTGACGCTGCTG | 7.99
12 | CCGATTAACATCAGGGGAACTTATGATGTTAATCGGGTCTTGATTCGCTTGACGCTGCTG | 7.4
13 | CCGATTAACATCAGGCATCCCCATGATGTTAATCGGGTCTTGATTCGCTTGACGCTGCTG | 3.84
14 | CCGATTAACATCAGATATTCCCATGATGTTAATCGGGTCTTGATTCGCTTGACGCTGCTG | 3.86
15 | CCGATTAACATCAAACACCCCCTTGATGTTAATCGGGTCTTGATTCGCTTGACGCTGCTG | 4.95
16 | CCGATTAACATCAGGGAATTTTATGATGTTAATCGGGTCTTGATTCGCTTGACGCTGCTG | 6.12
17 | CCGATTAACATCAAAAAATCCCCTGATGTTAATCGGGTCTTGATTCGCTTGACGCTGCTG | 11.7
18 | CCGATTAACATCAGGACTCCCCATGATGTTAATCGGGTCTTGATTCGCTTGACGCTGCTG | 5.91
19 | CCGATTAACATCAAAATTCCCGCTGATGTTAATCGGGTCTTGATTCGCTTGACGCTGCTG | 4.49
20 | CCGATTAACATCAATTTCCCACCTGATGTTAATCGGGTCTTGATTCGCTTGACGCTGCTG | 2.39

Row | Sequence | binding signal [z-score]
21 | CCGATTAACATCAAAATTCCCACTGATGTTAATCGGGTCTTGATTCGCTTGACGCTGCTG | 3.89
22 | CCGATTAACATCACTGAAATCCCTGATGTTAATCGGGTCTTGATTCGCTTGACGCTGCTG | 2.61
23 | CCGATTAACATCACAGTTTCCCCTGATGTTAATCGGGTCTTGATTCGCTTGACGCTGCTG | 6.64
24 | CCGATTAACATCAGGGGAATGTATGATGTTAATCGGGTCTTGATTCGCTTGACGCTGCTG | 6.02
25 | CCGATTAACATCAGGGGGATCCATGATGTTAATCGGGTCTTGATTCGCTTGACGCTGCTG | 7.42
26 | CCGATTAACATCAAGGGAATGCCTGATGTTAATCGGGTCTTGATTCGCTTGACGCTGCTG | 2.72
27 | CCGATTAACATCACAAATTCCCCTGATGTTAATCGGGTCTTGATTCGCTTGACGCTGCTG | 9.44
28 | CCGATTAACATCAGGGTAAGTACTGATGTTAATCGGGTCTTGATTCGCTTGACGCTGCTG | 2.48
29 | CCGATTAACATCACAAACTCCCCTGATGTTAATCGGGTCTTGATTCGCTTGACGCTGCTG | 7.26
30 | CCGATTAACATCACCGTTTCCCCTGATGTTAATCGGGTCTTGATTCGCTTGACGCTGCTG | 6.05
31 | CCGATTAACATCAGGGGGTCCACTGATGTTAATCGGGTCTTGATTCGCTTGACGCTGCTG | 4.33
32 | CCGATTAACATCAGGGGTTTCTATGATGTTAATCGGGTCTTGATTCGCTTGACGCTGCTG | 5.36
33 | CCGATTAACATCAGGGGAAAACCTGATGTTAATCGGGTCTTGATTCGCTTGACGCTGCTG | 9.38
34 | CCGATTAACATCAGGGAAGTACCTGATGTTAATCGGGTCTTGATTCGCTTGACGCTGCTG | 6.67
35 | CCGATTAACATCAGATAATTCCCTGATGTTAATCGGGTCTTGATTCGCTTGACGCTGCTG | 5.7
36 | CCGATTAACATCAGGATTTCCCCTGATGTTAATCGGGTCTTGATTCGCTTGACGCTGCTG | 10
37 | CCGATTAACATCACAAAAACCCCTGATGTTAATCGGGTCTTGATTCGCTTGACGCTGCTG | 7.23
38 | CCGATTAACATCAGGGGAGTTTATGATGTTAATCGGGTCTTGATTCGCTTGACGCTGCTG | 8.25
39 | CCGATTAACATCAGGGGCCCCCCTGATGTTAATCGGGTCTTGATTCGCTTGACGCTGCTG | 7.09
